Consider 9 compounds from the supplement of paper PMC7156485.

Structures are written as SMILES. ± gives the standard deviation of the averaged measurements.

Details in all cases: concentration: 10 µM; 24 h
Assay [1] has as its system HCC1569. The assay can be described thus: cell number relative to DMSO (% of DMSO); higher = more cells (less growth inhibition / toxicity). The gist of the method: (§1)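 H1.0 nuclear intensity or cell number is stated as percent of the plate control, based on the median of replicates, and HCC1569 values were smoothed for positional effects. These came from HCC1569 and TDF cells treated with compounds at 10 µM for 24 h at 37 °C in triplicate, then fixed in 3.7% formaldehyde and stained with a rabbit anti-H1.0 antibody, an AlexaFluor 647 secondary and DAPI.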

For assay [2], the system named is TDF. The assay is described as above. Summed up:
as §1

Assay [3] relates to TDF. The assay is described as follows: H1.0 immunofluorescence intensity relative to DMSO (% of DMSO); higher = stronger H1.0 induction, active = 120 or more. Summed up: as §1
Assay [4] concerns HCC1569. The assay can be described thus: H1.0 immunofluorescence intensity relative to DMSO (% of DMSO); higher = stronger H1.0 induction, active = 140 or more. Summed up:
as §1
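Throughout, for H1.0 immunofluorescence intensity relative to DMSO: TDF is a line of transformed human dermal fibroblasts of mesenchymal origin.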
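Throughout, for cell number relative to DMSO: TDF denotes transformed human dermal fibroblasts of mesenchymal origin.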

In the case of `Cc1cc2c(C(C)C)c(O)c(O)c(C=O)c2c(O)c1-c1c(C)cc2c(C(C)C)c(O)c(O)c(C=O)c2c1O` [Gossypol], the results for the cell number in the assay on HCC1569 [1] and with TDF [2] were 80.6 ± 22 and 99.6 ± 5.5, respectively. In addition, the H1.0 immunofluorescence intensity is 92.2 (inactive) in the assay on TDF [3] and 103 (inactive) in the assay with HCC1569 [4].

For the compound `CN1C(=O)CCS(=O)(=O)C1c1ccc(Cl)cc1` (stereo unspecified) [Chlormezanone], the figures for the cell number with HCC1569 [1] and in the assay on TDF [2] were 101 and 108, respectively. Moreover, the H1.0 immunofluorescence intensity in the assay on TDF [3] is 85.9 (inactive); in the assay on HCC1569 [4], 95.3 (inactive).

As for `CP(=O)([O-])C1=CC[NH2+]CC1`, the cell number with HCC1569 [1] was 96.6; in the assay with TDF [2], 98.6. Moreover, the H1.0 immunofluorescence intensity was 91.8 (inactive) in the assay on TDF [3] and 102 (inactive) in the assay with HCC1569 [4].

With `CC1=CC23C(=O)C(C=C(CO)C(O)C2(O)C1O)C1C(CC3C)C1(C)C` (stereo unspecified) [Ingenol], the cell number in the assay with HCC1569 [1] is 102; in the assay on TDF [2] it was 107. Besides, the H1.0 immunofluorescence intensity with TDF [3] is 94.7 (inactive); with HCC1569 [4], 80 (inactive).

Regarding `CN1C2CCC1CC(OC(=O)c1cc(Cl)cc(Cl)c1)C2` (stereo unspecified) [3-Tropanyl-3,5-dichlorobenzoate], the cell number in the assay on HCC1569 [1] stood at 100; in the assay on TDF [2] it was 106. Besides, the H1.0 immunofluorescence intensity was 102 (inactive) in the assay with TDF [3] and 108 (inactive) with HCC1569 [4].

Regarding `Br.C=CCN1CCc2cccc3c2C1Cc1ccc(O)c(O)c1-3` (stereo not drawn) [R(-)-N-Allylnorapomorphine hydrobromide], the cell number is 84.8 in the assay on HCC1569 [1] and 85.6 in the assay on TDF [2]. In addition, the figures for the H1.0 immunofluorescence intensity in the assay with TDF [3] and in the assay with HCC1569 [4] were 104 (inactive) and 110 (inactive), respectively.

On to `C#CCN(C)C(C)Cc1ccccc1.Cl` [(R)-(-)-Deprenyl.HCl], for which the cell number in the assay with HCC1569 [1] was determined as 104; with TDF [2], 103. Moreover, the H1.0 immunofluorescence intensity in the assay with TDF [3] was 97.8 (inactive); in the assay with HCC1569 [4] it was 101 (inactive).

For `CCCN1CCCC(c2cccc(O)c2)C1.Cl` (stereo not drawn) [R(+)-3PPP hydrochloride], the cell number with HCC1569 [1] came out at 104; in the assay with TDF [2], 106. Further, the H1.0 immunofluorescence intensity in the assay with TDF [3] is 88.2 (inactive); in the assay on HCC1569 [4], 103 (inactive).

As to `O=c1[nH]c2ccccc2n1CCCN1CCC(n2c(=O)[nH]c3cc(Cl)ccc32)CC1` [Domperidone], the results for the cell number in the assay on HCC1569 [1] and in the assay on TDF [2] were 97.7 and 98.7, respectively. Moreover, the H1.0 immunofluorescence intensity in the assay on TDF [3] is 94.7 (inactive); in the assay on HCC1569 [4], 109 (inactive).
